Experiment in all cases: NCI-60 one-dose screen, 48 h (100 = growth as untreated, 0 = no growth, -100 = all killed)
Holding throughout (details): 10 µM unless noted

Experiment [1] has as its system NCI-H23 lung.
Experiment [2] concerns NCI-H226 lung.
Experiment [3] deals with NCI-H322M lung.
Experiment [4] concerns HOP-62 NSCLC.
Experiment [5] has as its system NCI-H460 lung.
The subject of experiment [6] is HOP-92 NSCLC.
Experiment [7] deals with NCI-H522 lung.
For experiment [8], the system named is A549/ATCC NSCLC.
Experiment [9] relates to 786-0 renal.
The test system of experiment [10] is COLO 205 colon.
Experiment [11] has as its system DU-145 prostate.
Experiment [12] has as its system K-562 leukemia.
Experiment [13] deals with MALME-3M melanoma.
Experiment [14] concerns MDA-MB-231 breast.
The subject of experiment [15] is RXF 393 renal.
Experiment [16] relates to SF-268 CNS.
The subject of experiment [17] is SF-295 CNS.
Experiment [18] deals with SF-539 CNS.
Experiment [19] relates to UACC-257 melanoma.
Experiment [20] relates to M14 melanoma.

Compounds without any hit were thinned out: in the full panel of roughly 83,000, 20% have a hit.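 Percent growth is the endpoint: 0 to 100 indicates growth inhibition (40 means 60% inhibition), 0 means no net growth, and negative values indicate cell death.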 Values without a mark were called inactive. Active and inactive are the calls of the source. How the source made its calls: active means growth percent below 10; inactive means the rest.

For the compound `COc1ccc(CCC2c3c(cc4c(c3OC)OCO4)CCN2C)cc1` (centres undefined), the growth in [1] is -48.6% (active); in experiment [2], -59.3% (active); in [3], 0.952% (active); in [4], -30.2% (active); in [5], -89.7% (active); in [6], -30% (active). The growth in experiment [7] was -81% (active); in experiment [8] it was 9.85% (active); in experiment [9] it was -67.1% (active); in [10], -73.1% (active); in [11], 5.2% (active); in [12], 3.01% (active). Further, the growth in experiment [13] is -98.4% (active); in experiment [14], -80.8% (active); in [15], -35% (active); in [16], 10.2%; in experiment [17], -65.2% (active); in experiment [18], -99.9% (active). Also, the growth in experiment [19] was -65.7% (active).

For the compound `COc1ccc(-c2ccnc(SCc3cc4cc(Cl)ccc4[nH]c3=O)n2)cc1`, the growth was 57.8% in experiment [1]; -32.1% (active) in [2]; 87.8% in experiment [3]; -17.3% (active) in experiment [4]; 19.6% in experiment [5]; -32% (active) in [6]. Moreover, the growth in [7] is 34.2%; in [8], 60.7%; in [9], -25.5% (active); in experiment [10] it was 105%; in experiment [11], 35.6%; in experiment [12], 79.1%. For the same compound, the growth in experiment [13] was 27.9%; in [14] it was 26.9%; in experiment [15], -10.7% (active); in experiment [16] it was 0.935% (active); in [17], 26.5%; in [18], 46.2%. In addition, the growth in experiment [19] is 72.1%; in experiment [20], 73.8%.

For `O=C1NC(=O)/C(=C/c2ccccc2OCc2cc3ccccc3nc2Cl)S1`, the growth is 68.8% in [1]; 75.4% in experiment [2]; 79.4% in experiment [3]; 33.6% in experiment [4]; 91.9% in experiment [5]; 56.8% in [6]. The growth in experiment [7] was 79.1%; in [8], 76.9%; in experiment [9] it was 78.2%; in experiment [10], 117%; in experiment [11], 90.5%; in experiment [12], 84.6%. Moreover, the growth in experiment [13] is 82.8%; in experiment [14] it was 64.2%; in experiment [15], 72.8%; in experiment [16], 58.7%; in [17] it was 72%; in experiment [18] it was 70.8%. The figures for the growth in experiment [19] and in experiment [20] were 89.4% and 120%, respectively.

Regarding `CN(C)CCn1c2ccccc2c2nc3ccc([N+](=O)[O-])cc3nc21`, the growth in [1] is -9.77% (active); in experiment [2] it was -21.2% (active); in experiment [3], 11.3%; in experiment [4], -19.3% (active); in experiment [5], 4.86% (active); in experiment [6], 28.9%. Besides, the growth in experiment [7] is -25.2% (active); in experiment [8], -50% (active); in experiment [9] it was 1.77% (active); in experiment [10] it was 3.88% (active); in [11], 7.7% (active); in experiment [12], 8.19% (active). Moreover, the growth in experiment [13] is -14.4% (active); in [14], 5.52% (active); in experiment [15] it was 10.1%; in [16], 24.7%; in experiment [17] it was 0.988% (active); in experiment [18] it was -2.27% (active). In addition, the figures for the growth in experiment [19] and in experiment [20] were -13.2% (active) and 17.9%, respectively.

In the case of `Cc1ccc(C(=O)CSc2nc3ccc(C)cc3c(=O)n2-c2ccc(F)cc2)cc1`, the growth was 56.8% in [1]; 15% in experiment [2]; 60% in experiment [3]; 7.49% (active) in experiment [4]; 32.7% in experiment [5]; -0.0399% (active) in experiment [6]. The growth in [7] is 63.8%; in experiment [8] it was 57.6%; in [9], -3.55% (active); in experiment [10] it was 84%; in experiment [11], 80.9%; in experiment [12], 92.7%. In addition, the growth in experiment [13] is 79.6%; in experiment [14], 21.3%; in experiment [15] it was 30.5%; in experiment [16], 45.5%; in experiment [17] it was 28%; in experiment [18] it was 40.2%. In addition, the growth in experiment [19] is 85.9%; in experiment [20], 79.7%.

Consider `COc1cc2oc(-c3cccc(C(=O)Nc4ccc(Cl)cc4)c3)cc(=O)c2c(OCCNC(=O)[C@@H](N)CCC(=O)O)c1OC`, for which the growth in [1] was 88.2%; in [2] it was 86.6%; in experiment [3] it was 79.8%; in [4] it was 81.9%; in experiment [5] it was 63.2%; in [6], 63%. For the same compound, the growth in experiment [7] is 82.8%; in experiment [8], 103%; in experiment [9] it was 60.6%; in experiment [10], 70.6%; in experiment [11], 86.9%; in [12], 32.2%. The growth was 76.1% in [13]; 30.5% in experiment [14]; 9.77% (active) in experiment [15]; 94.7% in [16]; 86.4% in experiment [17]; 75.4% in experiment [18]. For the same compound, the growth in [19] is 100%; in [20], 16.7%.

`Cn1cc(-c2nnc(N)nc2-c2c[nH]c3ccccc23)c2cccnc21`: the growth in [1] was 65.7%; in [2], 71.1%; in experiment [3], 69.9%; in [4], 48.1%; in [5], 15.2%; in [6] it was 87.1%. The growth was 21.4% in [7]; 46% in [8]; 54.9% in experiment [9]; 25.9% in experiment [10]; 76.9% in experiment [11]; 15.7% in experiment [12]. In addition, the growth in [13] is 38.2%; in [14], 48.5%; in [15], 71.1%; in experiment [16] it was 65.9%; in experiment [17] it was 32%; in experiment [18], 49.3%. Also, the values for the growth in experiment [19] and in experiment [20] were 62.3% and 20.8%, respectively.

In the case of `COc1ccc2[nH]c(O)c(N=NC(=O)COc3ccc(NC(=O)Nc4ccccc4)cc3)c2c1`, the growth in experiment [1] is 20.2%; in experiment [2] it was 26.7%; in experiment [3], 37.2%; in experiment [4], -6% (active); in experiment [5], 48.7%; in experiment [6] it was -9.25% (active). For the same compound, the growth in experiment [7] was 21.1%; in experiment [8], 47.5%; in [9] it was 8.04% (active); in experiment [10] it was 53.6%; in [11], 72.5%; in experiment [12] it was 46.3%. Besides, the growth was 13.9% in [13]; 12.9% in experiment [14]; 39% in experiment [15]; 41.8% in experiment [16]; 41.7% in experiment [17]; -22.7% (active) in experiment [18]. Further, the growth is 63.9% in experiment [19] and 41.7% in experiment [20].

Source of the values: PubChem BioAssay (NCI).
